ROS inducer = cancer cell ROS induction. ROS induction (% of piperlongumine), % at 10 µM. U2OS ROS induction, H2DCF-DA fluorescence. AID 624156. 46,000 tested, 2% active; in the data active = ROS induction above about 79%, passing the limit was not always enough;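 note: 0% = DMSO vehicle median and 100% = reference compound median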
The depositor's hits bear a star. The sample as a whole holds a higher share of hits than the screen did.

SMILES	ROS inducer
C[C@H]1CN([C@@H](C)CO)C(=O)Cc2cc(NC(=O)Cc3cn(C)c4ccccc34)ccc2O[C@@H]1CN(C)S(=O)(=O)c1ccc(F)cc1	89*
COc1cccc(C(=O)Nc2cccc(OCC(=O)O)c2)c1	-21
O=S(=O)(NC1CCCCC1NC1CCCCC1)c1ccccc1 (configuration not stated)	-6
COc1ccc(CN(C)C[C@H]2OCCCC[C@@H](C)Oc3ccc(NC(=O)Nc4ccc(OC)cc4)cc3C(=O)N([C@H](C)CO)C[C@@H]2C)cc1	122*
C[C@@H]1CN([C@@H](C)CO)C(=O)c2cccc(NC(=O)CCCCCC(=O)Nc3ccccc3N)c2O[C@H]1CN(C)Cc1ccc(Oc2ccccc2)cc1	133*
COc1cc(O)c2c(=O)cc(-c3ccc(O)cc3)oc2c1	6
CC(C)CN(CC(C)C)C(=O)NCc1noc2ccccc12	0
O=C1c2ccccc2-c2c(NCCc3ccccc3)c(=O)[nH]c3cccc1c23	813*
O=C(Cn1c2ccccc2c2cn[nH]c(=O)c21)N1CCCCC1	-2
COc1ccc(C2C(C(=O)c3ccc(F)cc3)C(=O)C(=O)N2c2nnc(C)s2)cc1OC (configuration not stated)	-11
NC(=O)NCC#Cc1ccc2c(c1)[C@]1(C(=O)N2)[C@H](c2ccccc2OCCO)N2[C@H](c3ccccc3)[C@H](c3ccccc3)OC(=O)[C@H]2[C@@H]1C(=O)NC[C@H](O)c1ccccc1	6
CCOC(=O)N1CCc2c(sc3c2c(=O)n(Cc2ccccc2)c(=O)n3CC(=O)NC(C)CC)C1 (configuration not stated)	32
COc1cc(CO)ccc1OCC(=O)Nc1ccc(C)cc1	122*
C[C@H](CO)N1C[C@H](C)[C@H](CN(C)C(=O)Nc2ccc3c(c2)OCO3)Oc2ccc(NC(=O)Nc3cccc4ccccc34)cc2C1=O	79*
COc1cc2cc(Oc3ccc4ccc(=O)oc4c3)c(=O)oc2cc1OC(C)=O	5
Cc1ccc2nc(Nc3nc(CSc4nnc(C)s4)cc(=O)[nH]3)nc(C)c2c1	49
Cc1ccc(N=C2SCC(=O)N2C)cc1	-10
COc1cccc(Nc2nnc(-c3cc4cccc(OC)c4oc3=O)s2)c1	-10
Cc1ccc(C(=O)COC(=O)C2c3ccccc3Oc3ccccc32)cc1C	2
CCc1ccc2nc(Nc3nc4ccccc4c(=O)[nH]3)nc(C)c2c1	132*
COc1ccccc1C(=O)Nc1ccc2nc(SCC(=O)Nc3ccc(C)cc3C)sc2c1	17
C[C@@H]1CCCCO[C@H](CN(C)Cc2ccc3c(c2)OCO3)[C@@H](C)CN([C@H](C)CO)C(=O)c2cc(NS(=O)(=O)c3ccc(Cl)cc3)ccc2O1	32
C[C@@H]1CN([C@H](C)CO)C(=O)c2cccc(NC(=O)CCCCCC(=O)Nc3ccccc3N)c2O[C@@H]1CN(C)Cc1ccc(C(F)(F)F)cc1	57
CCOC(=O)N1CCC(NC(=O)CCc2cn(Cc3ccccc3C)c3ccccc23)CC1	-5
Cc1noc(C)c1NC(=O)Nc1ccc2c(c1)CC(=O)N([C@@H](C)CO)C[C@H](C)[C@H](CN(C)Cc1ccc3c(c1)OCO3)O2	124*
SMILES	ROS inducer
CCC(Sc1nnc(N)s1)C(=O)Nc1sc2c(c1C#N)CCCC2 (configuration not stated)	-4
COc1ccc(Cn2c3ccccc3c3nc4ccccc4nc32)cc1	-9
CN1C(=O)CC(c2ccccc2)S(=O)(=O)c2ccccc21 (configuration not stated)	2
COC(=O)C1=C(C)NC2=C(C(=O)CCC2)C1c1ccccc1 (configuration not stated)	0
C[C@@H]1CCCCO[C@@H](CN(C)S(=O)(=O)c2ccccc2)[C@@H](C)CN([C@H](C)CO)C(=O)c2cc(NS(=O)(=O)c3ccccc3)ccc2O1	57
C[C@H]1CN([C@@H](C)CO)C(=O)Cc2cc(NS(=O)(=O)c3ccc(F)cc3)ccc2O[C@H]1CN(C)S(=O)(=O)c1ccccc1	106*
C[C@H]1CN([C@@H](C)CO)C(=O)Cc2cc(NS(=O)(=O)c3ccccc3)ccc2O[C@H]1CN(C)S(=O)(=O)c1ccc(F)cc1	7
Cc1ccc2[nH]c3c(c2c1)CCCC3NC1CCCCC1 (configuration not stated)	4
Cc1ccc(/C=c2\sc3ncnn3c2=O)o1	19
O=C(Nc1ccc2c(c1)OCO2)c1cncc(NS(=O)(=O)c2ccccc2)c1	-3
C[C@@H]1CN([C@H](C)CO)C(=O)c2cccc(NC(=O)c3ccc(-c4nccs4)cc3)c2O[C@@H]1CN(C)S(=O)(=O)c1cccs1	1
Cc1ccccc1NC(NC(=O)c1ccco1)C(=O)c1ccccc1 (configuration not stated)	-4
C[C@@H]1CCCCO[C@H](CN(C)S(=O)(=O)c2ccc(F)cc2)[C@@H](C)CN([C@H](C)CO)C(=O)c2cc(NS(=O)(=O)c3ccccc3)ccc2O1	19
C[C@@H]1CN([C@H](C)CO)C(=O)Cc2cc(NC(=O)Cc3cn(C)c4ccccc34)ccc2O[C@H]1CN(C)S(=O)(=O)c1ccc(F)cc1	23
C[C@@H]1CCCCO[C@H](CN(C)C(=O)NC2CCCCC2)[C@@H](C)CN([C@H](C)CO)C(=O)c2cc(NS(=O)(=O)c3cccs3)ccc2O1	84*
C[C@H](CO)N1C[C@H](C)[C@H](CN(C)S(=O)(=O)c2cccs2)OCc2cn(nn2)CCCC1=O	28
CCOc1cc(C)c(S(=O)(=O)NCCN2CCOCC2)cc1C	-10
Cc1ccccc1CSCCC(=O)NC1CCCCC1	-5
O=C1O[C@@H](c2ccccc2)[C@@H](c2ccccc2)N2[C@@H](c3ccccc3OCCO)[C@]3(C(=O)Nc4ccc(C#CC5(O)CCCCCC5)cc43)[C@@H](C(=O)O)[C@H]12	0
O=C(Cn1c2c(c(-c3ccccc3)cc1=O)CCCC2)NCc1ccc(Cl)cc1	7
Cc1nnc(NCCc2ccccc2)[nH]c1=O	-6
COC(=O)c1cc2sc(Cl)cc2[nH]1	1
Cc1ccc(CSCC2COC(c3cccs3)=N2)cc1 (configuration not stated)	0
Cc1ccc(C)c(NC(=O)C2CCCN(C(=O)c3cnn(-c4ccccc4)c3-n3cccc3)C2)c1 (configuration not stated)	17
O=[N+]([O-])c1ccc(N2CCN(S(=O)(=O)c3ccc(F)cc3)CC2)cc1NCc1ccco1	27
SMILES	ROS inducer
COc1ccc(CN(C)C[C@@H]2OCCCC[C@@H](C)Oc3ccc(NS(=O)(=O)c4ccc(C)cc4)cc3C(=O)N([C@H](C)CO)C[C@@H]2C)cc1	128*
O=C1NCCN1CCN1C(=O)c2ccccc2NC1c1ccccc1 (configuration not stated)	-12
COC(CNC(=O)c1cnn2c(C)c(Cc3c(C)cc(C)cc3C)c(C)nc12)OC	56
C[C@H](CO)N1C[C@H](C)[C@H](CN(C)C(=O)Nc2ccccc2)Oc2ncc(C#Cc3ccc(F)cc3)cc2C1=O	132*
COCCn1c(=O)c(C#N)cc2c(=O)n3ccccc3nc21	20
C[C@H](CO)N1C[C@H](C)[C@H](CN(C)Cc2ccc(Cl)c(Cl)c2)Oc2ccc(NC(=O)Cc3cn(C)c4ccccc34)cc2C1=O	-2
Oc1ccc(C=Nc2ccccc2)cc1	34
